# Results: PMC12215968
# Tests used:
# [1] = molecular target: Heat shock-related 70 kDa protein 2 (UniProt P54652); test: cross-linking mass spectrometry
# [2] = molecular target: Heat shock protein 105 kDa (UniProt Q92598); test: cross-link between two proteins; cross-linking mass spectrometry
# Histone H2B type 1-L = Histone H2B type 1-L (UniProt Q99880); test: cross-linking mass spectrometry
# Nucleobindin-1 = Nucleobindin-1 (UniProt Q02818); test: cross-linking mass spectrometry
# 14-3-3 protein epsilon = 14-3-3 protein epsilon (UniProt P62258); test: cross-link between two proteins; cross-linking mass spectrometry
# [3] = molecular target: 26S proteasome non-ATPase regulatory subunit 1 (UniProt Q99460); test: as above
# [4] = molecular target: 26S proteasome regulatory subunit 10B (UniProt P62333); test: as above
# [5] = molecular target: 26S proteasome regulatory subunit 7 (UniProt P35998); test: as above
# [6] = molecular target: ATP synthase F(1) complex subunit alpha, mitochondrial (UniProt Q03265); test: as above
# [7] = molecular target: ATP synthase F(1) complex subunit gamma, mitochondrial (UniProt Q91VR2); test: as above
# [8] = molecular target: Creatine kinase U-type, mitochondrial (UniProt P12532); test: as above
# [9] = molecular target: Elongation factor 1-alpha 2 (UniProt Q05639); test: as above
# [10] = molecular target: Heterogeneous nuclear ribonucleoprotein A1-like 2 (UniProt Q32P51); test: as above
# [11] = molecular target: NADH dehydrogenase [ubiquinone] 1 beta subcomplex subunit 5, mitochondrial (UniProt Q9CQH3); test: as above
# Septin-10 = Septin-10 (UniProt Q9P0V9); test: as above
# Tubulin beta-2B chain = Tubulin beta-2B chain (UniProt Q9BVA1); test: as above
substance,measurement,setting,value
"Heat shock 70 kDa protein 4, P34932",listed as a hit,[1],yes
same,listed as a hit,[2],yes
"Non-histone chromosomal protein HMG-14, P05114",listed as a hit,Histone H2B type 1-L,yes
"Nucleobindin-2, P80303",listed as a hit,Nucleobindin-1,yes
"14-3-3 protein sigma, P31947",listed as a hit,14-3-3 protein epsilon,yes
"Proteasome subunit alpha type-4, P25789",listed as a hit,[3],yes
"Proteasome subunit alpha type-6, P60900",listed as a hit,[4],yes
"26S proteasome non-ATPase regulatory subunit 7, P51665",listed as a hit,[4],yes
"Proteasome subunit alpha type-7, O14818",listed as a hit,[5],yes
"ATP synthase F(1) complex subunit epsilon, mitochondrial, P56382",listed as a hit,[6],yes
"ATP synthase F(1) complex subunit alpha, mitochondrial, Q03265",listed as a hit,[7],yes
"Creatine kinase B-type, P12277",listed as a hit,[8],yes
"Elongation factor 1-beta, P24534",listed as a hit,[9],yes
"Heterogeneous nuclear ribonucleoprotein A0, Q13151",listed as a hit,[10],yes
"NADH dehydrogenase [ubiquinone] 1 subunit C2, Q9CQ54",listed as a hit,[11],yes
"Septin-7, Q16181",listed as a hit,Septin-10,yes
"Tubulin-specific chaperone A, O75347",listed as a hit,Tubulin beta-2B chain,yes
